# A selection: hits, their analogues and other compounds. The true share with any hit is near 13%.
# CHOP inh: inhibitors of CHOP promoter induction, primary screen, cell-based, unfolded protein response, luciferase reporter. CHO-K1 CHOP-promoter luciferase, tunicamycin-induced, 15-18 h. inhibition, % at 10 µM. 3.8% of 220,000 active. AID 2732, 2010;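 active means compounds that reduced the stress-induced luciferase reporter signal by more than about 70% of percent inhibition, limit read from the data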
# RAM inhibit: inhibitors of the yeast RAM network, primary screen, dse1pr::URA3 reporter, 5-FOA selection; S. cerevisiae dse1pr::URA3 reporter, 5-FOA growth OD615, 2 d; analog-sensitive cbk1-as2 kinase mutant strain; inhibition, % at 50 µM; 1.8% of 190,000 active;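 active means inhibition above a set limit, 3 SD over mean compound inhibition, cut at about 8.4% in these data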;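 further: inhibition rescues growth on 5-FOA so higher OD means more RAM inhibition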
# WT yeast gro inh: growth inhibition of WT strain, primary screen, mitochondrial fusion inhibitor project, WT and mutant strains, chemical genetic. inhibition, % at 10 µM. AID 1362, 2008. 2.1% of 190,000 active. mitochondrial fusion phenotypic screen; in the data active means inhibition above about 58%; tested in S. cerevisiae
# Lmaj promast: Leishmania major promastigote growth inhibition, primary screen; inhibition, % at 10 µM; 9% of 200,000 active; Leishmania major promastigotes, resazurin fluorescence viability; in the data active means inhibition above about 50%;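 further: promastigotes grown with compound for 44 hours at 28 °C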
# Hits are given with their value; – = inactive; · = no result given.
SMILES,CHOP inh,RAM inhibit,WT yeast gro inh,Lmaj promast
COc1ccccc1CCNC1CCC(C)CC1 (stereo not drawn),–,–,–,76.7
O=C(c1ccc(C(F)(F)F)cc1)C1CCCN(Cc2ccc(CO)o2)C1 (stereo not drawn),–,–,–,87.9
O=S(=O)(c1ccc(F)cc1)N1CCCCC1c1cccnc1 (stereo not drawn),–,·,·,·
Cc1cccc(N2C(=O)NC(=O)/C(=C\c3cnc(-c4ccccc4)nc3)C2=O)c1,–,–,–,–
O=C1NC(=O)N(Cc2ccco2)C(=O)/C1=C\c1cccn1CCOc1ccc(Cl)cc1,75.9,–,–,–
CCc1c(C(=O)OC)ncc2[nH]c3cc(OC)c(OC)cc3c12,–,·,·,·
O=c1c2ccccc2nc(-c2ccc(-c3ccccc3)cc2)n1-c1ccncc1,–,–,–,72.8
NC(=O)CI,–,·,·,·
CC(=O)OC(C)(C)/C=C/C(=O)[C@](C)(O)[C@H]1[C@H](O)C[C@@]2(C)[C@@H]3CC=C4[C@H](C[C@H](O)C(=O)C4(C)C)[C@]3(C)C(=O)C[C@]12C,–,–,–,52.1
CC(C)c1ccc(N2C(=O)NC(=O)/C(=C\C=C\c3ccco3)C2=O)cc1,104.5,–,–,66.6
O=C1N(c2nncs2)CCN1[N+](=O)[O-],–,·,·,·
Cn1c(O)c(C=NCCN2CCN(C(=O)Nc3ccccc3)CC2)c(=O)n(C)c1=O,–,·,·,·
O=C1NC(=S)N(Cc2ccco2)C(=O)/C1=C\c1cccs1,–,–,–,–
COc1ccc(C(=O)C2CCCN(Cc3cnc(C)s3)C2)c(OC)c1 (stereo not drawn),–,–,–,86.9
CCOC(=O)C1CCN(/C=C2/C(=O)NC(=S)N(c3ccccc3F)C2=O)CC1,–,–,–,55.3
c1ccc2c(CN3CCN(C4CCCCC4)CC3)c[nH]c2c1,–,–,–,75.4
CC(C(=O)Nc1ccc(Br)cc1C(=O)c1ccccc1)N1CCOCC1 (stereo not drawn),–,–,–,99
CCOC(=O)c1c(C)n(Cc2ccccc2)c2ccc(OCC(O)Cn3nc(C)cc3C)cc12 (stereo not drawn),–,–,66.1,–
CCn1c(O)c(C=NCCN2CCOCC2)c(=O)[nH]c1=S,–,·,·,·
CC1CC(OC(=O)c2ccccc2)CC(C)N1C (stereo not drawn),–,–,–,–
O=P(NCc1ccccc1)(Oc1ccccc1)Oc1ccccc1,–,–,–,–
CCOc1ccc(CC2C(=O)NC(=O)N(c3ccc(CC)cc3)C2=O)cc1 (stereo not drawn),–,–,–,–
Cc1cc(C)cc(N2C(=O)NC(=O)/C(=C\c3cccn3-c3ccccc3)C2=O)c1,–,9.8,–,–
COc1cc(CNCCc2ccc3c(c2)OCO3)cc(OC)c1OC,–,–,–,–
CCOc1ccc(N2C(=O)NC(=O)/C(=C\c3cc(OC)c(OC)cc3[N+](=O)[O-])C2=O)cc1,–,–,–,56.1
SMILES,CHOP inh,RAM inhibit,WT yeast gro inh,Lmaj promast
COc1ccc(N2C(=O)NC(=O)/C(=C\c3ccc([N+](=O)[O-])s3)C2=O)cc1,–,–,–,97.3
O=[N+]([O-])c1ccc(O[C@@H]2O[C@H](CO)[C@@H](O)[C@H](O)[C@H]2F)c([N+](=O)[O-])c1,–,·,·,·
CN(CC(=O)Nc1ccccc1-c1ccccc1)C1CCCCC1,82.9,–,–,–
C=CCN1C(=O)/C(=C/c2cccs2)C(=O)NC1=S,80.2,–,–,–
O=C(CNC(=O)OCc1ccccc1)NCC(=O)Nc1ccc(Br)cc1C(=O)c1ccccc1,–,–,–,69.5
CCc1ccc(N2C(=O)NC(=O)/C(=C/c3cccn3CCOc3ccc(C(C)CC)cc3)C2=O)cc1 (stereo not drawn),86.1,–,–,–
CCOC(=O)C(O)(c1ccc(NC(=S)NC(=O)c2ccc(Cl)cc2Cl)c(C)c1)C(F)(F)F (stereo not drawn),70.2,–,76.8,–
N/C(=N/[N+](=O)[O-])N1CCN(C(=O)c2ccc(Cl)cc2)CC1,–,–,–,–
COc1cccc(C(=O)C2CCCN(Cc3ccc4nsnc4c3)C2)c1 (stereo not drawn),–,–,–,87.4
O=C(c1cccnc1)C1CCCN(Cc2nc(-c3cnccn3)no2)C1 (stereo not drawn),–,·,·,·
O=C(COc1ccccc1)N1CCN(CC2CC3C=CC2C3)CC1 (stereo not drawn),–,–,–,90.7
